Data published in ChEMBL document CHEMBL4296182, “CO-ADD screening of NIH NCI Diversity Set V”.
For part of these data: Entries with a potency or affinity are not part of this list.

Key:
Staphylococcus aureus = assay: Antibacterial activity against Staphylococcus aureus MRSA ATCC 43300 (CO-ADD:GP_020); MIC in CAMBH media using NBS plates, by Resazurin F(560/590); assay type: functional; conditions: Concentration 20 uM, ASSAY_TEST Inhibition of Bacterial Growth, detection method Resazurin, Fluorescence (ex560/em590), MEDIA CAMHB, plate type 384well, CORNING #3640, time 18 hr
Acinetobacter baumannii = assay: Antibacterial activity against Acinetobacter baumannii ATCC 19606 (CO-ADD:GN_034); MIC in CAMBH media using NBS plates, by Resazurin F(560/590); assay type: functional; conditions: Concentration 20 uM, ASSAY_TEST Inhibition of Bacterial Growth, detection method Resazurin, Fluorescence (ex560/em590), MEDIA CAMHB, plate type 384well, CORNING #3640, time 18 hr
Escherichia coli = assay: Antibacterial activity against Escherichia coli ATCC 25922 (CO-ADD:GN_001); MIC in CAMBH media using NBS plates, by Resazurin F(560/590); assay type: functional; conditions: Concentration 20 uM, ASSAY_TEST Inhibition of Bacterial Growth, detection method Resazurin, Fluorescence (ex560/em590), MEDIA CAMHB, plate type 384well, CORNING #3640, time 18 hr
Klebsiella pneumoniae = conditions: Concentration 20 uM; ASSAY_TEST Inhibition of Bacterial Growth; detection method Absorption (OD600); MEDIA CAMHB; plate type 384well; NBS; CORNING #3640; time 18 hr
Candida albicans = conditions: 20 µM
Cryptococcus neoformans = conditions: Concentration 20 uM; ASSAY_TEST Inhibition of Fungal Growth; detection method Resazurin; Absorption (OD600-OD570); plate type 384well; NBS; CORNING #3640

Row | Compound | Inhibition (Staphylococcus aureus) [%] | Inhibition (Acinetobacter baumannii) [%] | Inhibition (Escherichia coli) [%] | Inhibition (Klebsiella pneumoniae) [%] | Inhibition (Candida albicans) [%] | Inhibition (Cryptococcus neoformans) [%]
1 | O=C1c2cccc3cc([N+](=O)[O-])cc(c23)C(=O)N1CCN1CCCC1 [PINAFIDE] | -1.04 | 10.65 | -8.19 | 5.33 | 0.21 | -7.33
2 | CCCCSc1[nH]cnc2nncc1-2 | -2.6 | -0.75 | 12.29 | -0.95 | 4.01 | -16.47
3 | CC1(C)c2ccccc2-c2nc3ccccc3cc2C1O (centres undefined) | 15.31 | 7.67 | -1.43 | 14.38 | 9.47 | -10.94
4 | O=C(Nc1nnc(C(F)(F)F)s1)c1c(F)cccc1F | 18.6 | 12.37 | 3.33 | 14.22 | 14.6 | 22.23
5 | CCN1CCCCC(=N\O)/C(=N/O)CCCC1 | -0.99 | -8.24 | 1.26 | 23.74 | -0.06 | -7.99
6 | Nc1ccccc1Sc1cc(Cl)nnc1Cl | 10.59 | -10.6 | 6.4 | 13.76 | 6.84 | -6.72
7 | Nc1nc(O)c2ncn(C3CCCC3)c2n1 | 3.29 | -9.23 | 3.79 | 16.95 | -0.06 | -9.03
8 | Nc1nc(N)c(/C=N/c2ccc(Br)cc2)c(Nc2ccc(Br)cc2)n1 | -2.53 | -11.54 | 5.75 | -1.66 | -1.08 | 1.82
9 | CN1CCC=C(C(=O)N2c3ccccc3Sc3ccc(Cl)cc32)C1.O=C(O)CCC(=O)O | 8.59 | -10 | 17.87 | -0.76 | -1.22 | -4.64
10 | Cc1cc2cc3n(c2nn1)N=C(Cl)CC3 | 10.12 | 6.88 | -0.69 | 18.79 | 2.37 | -3.5
11 | CCc1nc(N)nc(N)c1-c1ccc(N(C)Cc2ccccc2)c([N+](=O)[O-])c1 | -14.23 | -5.52 | 6.75 | 5.93 | 0.08 | -8.19
12 | COc1cc2c(c3c1c(=O)c1cccc(F)c1n3C)C=CC(C)(C)O2 | 18.94 | 5.21 | 5.53 | 10.26 | 1.02 | -11.93
13 | CCOc1ccc(NC(=O)C2CCCN(C)C2)cc1 (centres undefined) | 8.6 | 6.87 | -2.25 | 20.11 | 9.11 | -4.92
14 | Cc1ccc(/N=N/c2ccc(C)cc2NC(=O)Nc2ccccc2F)cc1 | 3.8 | 6.73 | 1.93 | 9.05 | 6.78 | 3.6
15 | CCOC(=O)/C(=N\O)C1=CSC2=NNC(C)(C)N12 | 3.63 | -13.67 | 6.92 | 9.3 | 5.91 | -6.65
16 | Cc1c(Cl)cccc1NC(=O)CC1Sc2ccccc2NC1=O (centres undefined) | 7.76 | 13.12 | -17.77 | 3.05 | 8.03 | 45.43
17 | O=c1[nH]c(=S)c2nc(S)n(-c3ccccc3)c2[nH]1 | 13.04 | 12.41 | 5.84 | 9.43 | 0.52 | -6.47
18 | CCOc1ccc(/C=C2\CCc3ccccc3C2=O)cc1 | -3.91 | -2.84 | -2.65 | 4.93 | 5.43 | -7.99
19 | CCCCSc1nc(O)cc(C(=O)O)n1 | 3.28 | -12.23 | 5.2 | 7.02 | 2.48 | -8.23
